# Experimental data published in PubChem BioAssay (NCI).
# About 83,000 compounds went through this panel and 20% of them were active in at least one assay; those are over-represented in the sample as a whole.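 96-well plates, one dose, 48 hours. Percent growth reported; active if below 10.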 Values without a mark were called inactive. Calls of active or inactive are those of the source.
# Experiments:
# Test in all cases: NCI-60 one-dose screen, 48 h (100 = growth as untreated, 0 = no growth, -100 = all killed)
# Conditions in all cases: 10 µM unless noted
# [1] = tested on: DU-145 prostate
# [2] = tested on: K-562 leukemia
# [3] = tested on: MALME-3M melanoma
# [4] = tested on: MDA-MB-231 breast
# [5] = tested on: RXF 393 renal
# [6] = tested on: SF-268 CNS
# [7] = tested on: SF-295 CNS
# [8] = tested on: SF-539 CNS
# [9] = tested on: UACC-257 melanoma
# [10] = tested on: M14 melanoma
SMILES,growth [1],growth [2],growth [3],growth [4],growth [5],growth [6],growth [7],growth [8],growth [9],growth [10]
Clc1ccccc1Nc1nnc(-c2c[nH]c3ccccc23)o1,21.5%,6.76% (active),41.9%,16%,-5.74% (active),48.5%,9.04% (active),-43.6% (active),65%,22.8%
O=C(NNC(=S)NC(=O)c1ccccc1)c1ccc(OCc2nc3ccc(Cl)cc3[nH]2)cc1,26.3%,4.64% (active),-75.4% (active),-71.2% (active),-56.7% (active),-2.2% (active),-80.9% (active),-91.2% (active),-24.8% (active),-54.5% (active)
COc1ccc(-c2nc3ccc(-c4nnc(SCC(=O)Nc5ccc(/C(C)=N\O)cc5)o4)cc3[nH]2)cc1,71.7%,32.4%,-20.5% (active),56%,-45.2% (active),49.4%,97.7%,-53.4% (active),50.4%,28.5%
Clc1ccc(CNc2nc(SCCN3CCOCC3)nc3c2cnn3CC(Cl)c2ccc(Br)cc2)cc1 (stereo not given),57.1%,7.71% (active),1.86% (active),44.1%,51.1%,49.3%,14.3%,27.4%,33.2%,37.2%
O=C1/C(=C/C=C/c2ccco2)SC(=S)N1CC(=S)C1C=CS(=O)(=O)C1 (stereo not given),97.4%,75%,83.3%,85.8%,79.4%,91%,88.9%,99%,92.3%,98.9%
COc1ccc2[nH]c(O)c(N=Nc3nc(-c4ccc(C#N)cc4)cs3)c2c1,52.9%,67.7%,15.1%,59.7%,38%,82.6%,68.8%,48.9%,70.6%,82.3%
O=C(NNC(=O)c1ccc(OCc2nc3ccc(Cl)cc3[nH]2)cc1)Nc1ccc(Cl)c(Cl)c1,73%,29.6%,6.73% (active),44.1%,69.4%,85.6%,101%,43.3%,95.6%,56.4%
O=C1CCC(N2C(=O)c3cccc(NCCOCCOCCOCCC(=O)NCCCC(=O)NC(c4ccc5c(c4)OCO5)c4cc(Cl)c5cccnc5c4O)c3C2=O)C(=O)C1 (stereo not given),60%,22.8%,29.3%,25.3%,43.6%,24.4%,61.6%,10.3%,29.7%,54.8%
CC[C@]12C=CCN3CC[C@]4(C(=C(C(=O)OC)C1)Nc1cc(OC)c([C@@H]5[C@H]6O[C@H]6[C@@]6(CC)CC(C(=O)OC)=C7Nc8cc(O)ccc8[C@@]78CCN5[C@@H]68)cc14)[C@@H]32,23.2%,-3.65% (active),-77.4% (active),-54.2% (active),-34.2% (active),22.3%,-47.2% (active),-38.4% (active),-10.2% (active),-28.4% (active)
CCN1C(=O)N(CC)C2NNC(Sc3c(C(=O)O)c4ccccc4n(CCC(C)C)c3=O)=NC21 (stereo not given),17.7%,6.37% (active),46.5%,10.9%,-1.23% (active),49.3%,-16.5% (active),-53.4% (active),40%,12.1%
Nc1nnc(-c2cncc(Br)c2)c(-c2c[nH]c3ccc(Br)cc23)n1,85.9%,19.1%,74.1%,48.7%,55.6%,77.1%,74.5%,52.3%,73.9%,44.5%
Cn1ncc2c(N)nc(Oc3ccccc3-c3ccccc3)nc21,73.1%,6.56% (active),25.7%,43%,25%,55.6%,27.2%,25.9%,63.5%,13.6%
COc1sc(/C=N/NC(=O)c2[nH]c3ccc(Br)cc3c2-c2ccccc2)cc1Br,-8.01% (active),7.79% (active),48%,-13.3% (active),-0.818% (active),3.22% (active),-15% (active),-64.1% (active),52.7%,10.7%
CC[C@]12C=CCN3CC[C@@]4(c5ccc(OC)cc5N(C)[C@H]4[C@@](O)(C(=O)OC)[C@@H]1OC(=O)CCCC[P+](c1ccc(F)cc1)(c1ccc(F)cc1)c1ccc(F)cc1)[C@@H]32,36.4%,17.1%,-55.9% (active),2.85% (active),-9.93% (active),28.1%,78.5%,16%,-50.7% (active),19.7%
O=C(Nc1nc2ccccc2s1)Nc1ccccc1Cl,99.9%,86.2%,79.7%,51.9%,73.8%,77.3%,45%,51%,98.8%,93.7%
